# Test results published in PubChem BioAssay (NCI).
# The panel holds about 83,000 compounds, 20% with a hit somewhere; the sample as a whole holds those more often.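 Cells were grown in 96-well plates and exposed to the test compound at a single concentration for 48 hours; results are reported as percent growth, with values below 10 considered active.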 A number with no mark means an inactive call. The source made the active and inactive calls.
# Legend:
# Assay in all cases: NCI-60 one-dose screen, 48 h (100 = growth as untreated, 0 = no growth, -100 = all killed)
# Conditions in all cases: 10 µM unless noted
# SR leukemia = tested on: SR leukemia
# RPMI-8226 leukemia = tested on: RPMI-8226 leukemia
# OVCAR-8 ovarian = tested on: OVCAR-8 ovarian
# OVCAR-5 ovarian = tested on: OVCAR-5 ovarian
# SK-OV-3 ovarian = tested on: SK-OV-3 ovarian
# IGROV1 ovarian = tested on: IGROV1 ovarian
# OVCAR-3 ovarian = tested on: OVCAR-3 ovarian
# HS 578T breast = tested on: HS 578T breast
# NCI/ADR-RES ovarian = tested on: NCI/ADR-RES ovarian
# T-47D breast = tested on: T-47D breast
# BT-549 breast = tested on: BT-549 breast
# MDA-MB-435 melanoma = tested on: MDA-MB-435 melanoma
# SW-620 colon = tested on: SW-620 colon
# MCF7 breast = tested on: MCF7 breast
# HCT-116 colon = tested on: HCT-116 colon
# HCC-2998 colon = tested on: HCC-2998 colon
# KM12 colon = tested on: KM12 colon
# OVCAR-4 ovarian = tested on: OVCAR-4 ovarian
Structure (SMILES),growth (SR leukemia),growth (RPMI-8226 leukemia),growth (OVCAR-8 ovarian),growth (OVCAR-5 ovarian),growth (SK-OV-3 ovarian) [%],growth (IGROV1 ovarian),growth (OVCAR-3 ovarian) [%],growth (HS 578T breast) [%],growth (NCI/ADR-RES ovarian),growth (T-47D breast),growth (BT-549 breast) [%],growth (MDA-MB-435 melanoma),growth (SW-620 colon),growth (MCF7 breast),growth (HCT-116 colon),growth (HCC-2998 colon),growth (KM12 colon),growth (OVCAR-4 ovarian)
Cc1ccc(S(=O)(=O)OCC#CCOS(=O)(=O)c2ccc(C)cc2)cc1,10.8%,20.2%,34.6%,112%,98.3,-40.2% (active),12.4,62.4,31%,-22.9% (active),54.9,49.3%,51.2%,31%,24.7%,81.6%,60.9%,
CCOC(=O)C/C(=N\Nc1cc(=O)[nH]c2ccc(C)cc12)C(=O)OCC,46.4%,91.3%,101%,104%,126,98%,101,91.8,105%,107%,108,98.6%,94.8%,94.8%,99.7%,102%,100%,
Cc1ccc(S(=O)(=O)OC[C@]23CCC(C)(C)C[C@H]2C2=CC[C@@H]4[C@@]5(C)CCCNC(C)(C)[C@@H]5CC[C@@]4(C)[C@]2(C)CC3)cc1,-27.3% (active),26.8%,-13.7% (active),84.7%,103,16.9%,76.5,85.3,52.3%,1.19% (active),88.2,31%,-71.3% (active),23.8%,-83% (active),-12.3% (active),-1.94% (active),
O=C(c1ccc(Br)cc1)C(Br)C(c1ccc(Cl)cc1)C(c1ccccc1)[N+](=O)[O-] (stereo not drawn),,92.1%,95.3%,108%,99.4,108%,94.4,87.1,95.6%,76.9%,105,95.9%,96.4%,84.5%,76.2%,125%,92.7%,81.4%
Cc1c(O)cc(-c2cnc(N/N=C/c3ccccc3)s2)c(O)c1C,,51.5%,84.4%,110%,102,83.8%,95.5,91.2,93.6%,29.7%,72.8,95.5%,113%,72.3%,96.2%,131%,90.7%,63.5%
CCN(CC)CCN1C(=O)c2c(c3c4ccccc4[nH]c3c3ccc4ccccc4c23)C1=O,,-33.1% (active),-29.1% (active),-85.8% (active),83.1,76.1%,109,87.4,-40.9% (active),48.7%,84.5,-84.8% (active),4.79% (active),-50.8% (active),29.2%,85.5%,-15.8% (active),-79.5% (active)
Clc1cccc(C2Cc3cnccc3-c3[nH]c4ccncc4c32)c1 (stereo not drawn),,14.1%,56.4%,86.4%,50.9,52.7%,42.2,85,47.7%,34.4%,50.1,39.5%,44.7%,20.4%,32.5%,,44.3%,
COc1ccc(-c2cc(-c3cn(-c4cccc(Cl)c4)nc3-c3ccc(OC)cc3)on2)cc1,,88.3%,93.7%,111%,98,97.5%,103,96.3,100%,95%,121,110%,106%,86.6%,101%,101%,92.5%,106%
O=[N+]([O-])c1ccccc1Sc1ccccc1[N+](=O)[O-],,95.4%,102%,93.1%,90.9,,92.4,95.8,96.2%,81.5%,100,103%,110%,108%,94.9%,97.5%,92.6%,95.9%
O=C(Nc1ccc(Oc2cccc(Cl)c2)c(Cl)c1)c1cccnn1,,71.1%,91.7%,91.1%,102,91.4%,85.6,106,85%,72.4%,98.5,,105%,91.7%,66.7%,95.2%,85.3%,68.6%
CC(C)C1C2=C(NCCN1C(=O)c1ccncc1)C(C)(C)N(Cc1ccccc1)C2=O (stereo not drawn),,112%,108%,107%,98.9,101%,102,109,99.4%,103%,104,104%,105%,95.5%,92.8%,100%,97.6%,111%
Cc1ccc(S(=O)(=O)N2CCCN(c3nc(-c4ccccc4)nc4nc(-c5ccccc5)oc34)CC2)cc1,,89.6%,95.4%,105%,107,90.2%,114,103,102%,90.8%,117,104%,111%,93.4%,104%,107%,109%,103%
Nc1c(Cl)cc(/C=C2\C=Cc3ccccc32)cc1Cl,,107%,104%,102%,102,103%,111,115,101%,95.6%,101,107%,,123%,103%,98%,106%,107%
COc1cc2ncnc(Nc3ccc(F)c(Cl)c3)c2cc1OCC(=O)N1CCOCC1,,91%,87.2%,74.1%,17.4,45.6%,79.7,96.7,81.9%,53.5%,98.5,102%,102%,83.9%,84%,94.3%,94.4%,82.7%
Clc1ccc(Nc2ncc(Cc3cccc(Cl)c3Cl)s2)cc1,,89.4%,98%,85.8%,102,93.3%,100,102,93.3%,77.9%,129,105%,101%,90.9%,92.8%,,101%,94.8%
Cc1cccc(-c2nc(C(C)C)sc2-c2ccnc(NCCCNS(=O)(=O)c3ccc(Cl)cc3)c2)c1,,69.2%,81.4%,95.3%,72.9,70.5%,76.8,82,58.9%,52.5%,74.8,80%,56.6%,53.8%,54.4%,,58.1%,82.8%
O=c1cc(CNc2cc(F)cc(F)c2)c2ccc(I)cc2[nH]1,,15.8%,53.5%,64.3%,39,45.9%,11.2,19.9,26.3%,35.8%,54.8,-28.1% (active),19.1%,21.9%,26.4%,64.6%,24.1%,60.2%
COc1ccc(-c2cn(Cc3cc4ccccc4s3)nn2)cc1OCCN1CCCCC1,,28.5%,83.2%,80.5%,93.1,,74.6,51.3,75.4%,85.1%,74.8,69.6%,90.9%,60.6%,75.9%,57.4%,87%,68.2%
